Screens: PubChem, several laboratories
Mtb betalactam: beta-lactam sensitization of Mtb H37Rv, H37Rv; M. tuberculosis H37Rv growth with meropenem, percent inhibition; inhibition, % at 25 µM; 330,000 compounds, 0.27% hits; AID 434955, 2010;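 also: growth measured after seven days incubation then overnight dye step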
Yp Topo-I inh: Yersinia pestis topoisomerase I inhibitors, primary screen, biochemical, cleavage product accumulation, plate reader, single point; DNA topoisomerase I (Yersinia pestis CO92); Y. pestis Topo-I cleavage product accumulation; activity, % at 10 µM; 360,000 compounds, 0.064% hits; AID 504884, 2011; in the data active = activity above about 50%, passing the limit was not always enough; inconclusive = no clear call, values can overlap the other calls
BioA inh: M. tuberculosis BioA enzyme inhibitors, primary screen, biochemical, plate reader, single point, HTS | 7,8-diaminopelargonic acid synthase BioA (Mycobacterium tuberculosis) | purified M. tuberculosis BioA enzyme | inhibition, % at 9.99 µM | 360,000 compounds, 0.096% hits | AID 602481, 2012; in the data active = inhibition above about 40%; inconclusive = no clear call, values can overlap the other calls
CCHFV vOTU inh: CCHFV vOTU protease inhibitors, primary screen, biochemical, Pep-AMC substrate, fluorescence. Crimean-Congo hemorrhagic fever virus L polyprotein viral ovarian tumor (vOTU) protease …. inhibition, % at 11.5 µM. 370,000 compounds, 0.55% hits. AID 651958, 2012; in the data active = inhibition above about 30%
BJeLR viability: MLPCN primary cell-based screen for lethality selective to Ras in HRASV12 cells. inhibition, % (no concentration beside the values). AID 1554, 2009. BJeLR (HRASV12) viability, CellTiter-Glo ATP luminescence, 48 h. 300,000 compounds, 0.17% hits; in the data active = inhibition above about 50%; inconclusive = no clear call, values can overlap the other calls
RecA splice inh: Mtb RecA intein splicing inhibitors, primary screen, biochemical, fluorescence, HTS. 290,000 compounds, 0.75% hits. cell-free RecA intein splicing. AID 2221, 2009. inhibition, % (no concentration beside the values); in the data active = inhibition above about 30%; inconclusive = no clear call, values can overlap the other calls
Target sequence (P9WHJ3 whole entry, looked up, canonical isoform): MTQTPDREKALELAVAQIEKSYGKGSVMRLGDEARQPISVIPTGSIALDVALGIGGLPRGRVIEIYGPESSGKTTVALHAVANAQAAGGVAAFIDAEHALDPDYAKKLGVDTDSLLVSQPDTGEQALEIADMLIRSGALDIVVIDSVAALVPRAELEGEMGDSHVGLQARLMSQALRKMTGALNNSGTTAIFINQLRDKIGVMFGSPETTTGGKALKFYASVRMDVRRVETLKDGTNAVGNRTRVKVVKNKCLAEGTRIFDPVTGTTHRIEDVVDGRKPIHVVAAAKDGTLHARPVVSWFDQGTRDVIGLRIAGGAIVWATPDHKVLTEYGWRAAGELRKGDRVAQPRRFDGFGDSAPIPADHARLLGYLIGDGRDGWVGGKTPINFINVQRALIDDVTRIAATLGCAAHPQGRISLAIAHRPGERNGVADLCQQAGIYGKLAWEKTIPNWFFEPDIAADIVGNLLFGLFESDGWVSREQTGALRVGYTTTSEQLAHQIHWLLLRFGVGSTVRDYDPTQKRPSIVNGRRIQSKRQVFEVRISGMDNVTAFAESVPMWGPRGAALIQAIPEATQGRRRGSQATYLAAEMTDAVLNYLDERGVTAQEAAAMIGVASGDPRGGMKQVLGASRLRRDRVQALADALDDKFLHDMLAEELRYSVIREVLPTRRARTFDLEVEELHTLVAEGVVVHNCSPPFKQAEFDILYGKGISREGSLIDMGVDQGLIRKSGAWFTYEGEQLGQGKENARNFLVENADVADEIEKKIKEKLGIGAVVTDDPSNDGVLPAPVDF
GFP chromo cs: counter-screen: blocks GFP chromophore formation, dose response, counter-screen, biochemical, fluorescence, homogeneous | cell-free GFP chromophore formation | EC50, µM | 2,100 compounds, 83% hits | shares compounds with RecA splice inh | AID 434968, 2010
Of the large screens only hits and unclear results are named; the others gave an inactive call (follow-up assays come after a bar, where shown). Sampled rows, rich in hits. Any-hit rate of the full collection: about 1.1%. Unless noted, no rule for the calls is given here.

CO[C@@H]1CN(C)C(=O)c2cc(NS(=O)(=O)Cc3ccccc3)ccc2OC[C@H](C)NC[C@@H]1C	none (no result: Mtb betalactam, Yp Topo-I inh, CCHFV vOTU inh, BJeLR viability, RecA splice inh)
C[C@@H]1CN([C@@H](C)CO)S(=O)(=O)c2ccc(C3=CCCC3)cc2O[C@H]1CN(C)C(=O)C1CCCCC1	none (no result: Mtb betalactam, Yp Topo-I inh, CCHFV vOTU inh, BJeLR viability, RecA splice inh)
C[C@@H]1CN([C@@H](C)CO)C(=O)c2cc(NS(=O)(=O)c3cn(C)cn3)ccc2O[C@@H](C)CCCCO[C@@H]1CN(C)S(=O)(=O)c1ccc(Cl)cc1	none (no result: Mtb betalactam, Yp Topo-I inh, CCHFV vOTU inh, BJeLR viability, RecA splice inh)
CCc1oc2ccccc2c1C(=O)c1cc(Br)c(O)c(Br)c1	none | GFP chromo cs 18
O=c1cc(-c2ccccc2)[nH][nH]1	RecA splice inh 97.4 | GFP chromo cs 2.25
CCOC(=O)c1nnc(-c2ccccc2)nc1Sc1c(Cl)cccc1Cl	RecA splice inh 54 | GFP chromo cs 38
O=C(Nc1ccc(F)cc1)N1C[C@H]2[C@@H](c3ccccc31)[C@H](CO)N2C(=O)Cc1ccccc1	none (no result: Mtb betalactam, Yp Topo-I inh, CCHFV vOTU inh, BJeLR viability, RecA splice inh)
CO[C@H]1CN(C)C(=O)c2cc(NC(=O)C3CC3)ccc2OC[C@H](C)N(CC2CCOCC2)C[C@@H]1C	none (no result: Mtb betalactam, Yp Topo-I inh, CCHFV vOTU inh, BJeLR viability, RecA splice inh)
Cc1cc(O)cc(=O)n1-c1cccc([N+](=O)[O-])c1	none (no result: Mtb betalactam, Yp Topo-I inh, BioA inh, BJeLR viability, RecA splice inh)
O=C(C1CCCCC1)N1CC[C@H]2[C@H](CO)Nc3ccc(Br)cc3[C@H]21	none (no result: Mtb betalactam, Yp Topo-I inh, CCHFV vOTU inh, BJeLR viability, RecA splice inh)
O=C(C[C@@H]1CC[C@@H]2[C@H](COC[C@@H](O)CN2C(=O)C2CC2)O1)NCc1ccncc1	none (no result: Mtb betalactam, Yp Topo-I inh, CCHFV vOTU inh, BJeLR viability, RecA splice inh)
COCC(=O)Nc1ccc2c(c1)C(=O)N(C)C[C@H](OC)[C@H](C)CN(C(=O)c1cnccn1)[C@@H](C)CO2	none (no result: Mtb betalactam, Yp Topo-I inh, CCHFV vOTU inh, BJeLR viability, RecA splice inh)
O=c1cc(-c2ccc(Br)cc2)[nH][nH]1	RecA splice inh 97.2 (no result: BioA inh) | GFP chromo cs 3.72
COC(=O)Cc1[nH]n(-c2ccccc2)c(=O)c1C(C)=Nc1ccccc1	none
O=C(C[C@@H]1C=C[C@@H](NC(=O)C2CCC2)[C@H](CO)O1)NCCCN1CCOCC1	none (no result: Mtb betalactam, Yp Topo-I inh, CCHFV vOTU inh, BJeLR viability, RecA splice inh)
COc1ccc(NC(=O)N(C)C[C@@H]2Oc3ccc(NC(=O)CCCCCC(=O)Nc4ccccc4N)cc3CC(=O)N([C@@H](C)CO)C[C@@H]2C)cc1	none (no result: Mtb betalactam, Yp Topo-I inh, CCHFV vOTU inh, BJeLR viability, RecA splice inh)
CCOc1ccc(C(c2c(C)[nH][nH]c2=O)c2c(C)[nH][nH]c2=O)cc1OC	RecA splice inh 94 | GFP chromo cs 0.44
CCCc1[nH]nc2c1C(c1cccc(OC(=O)c3ccco3)c1)C(C#N)=C(N)O2 (stereo unspecified)	RecA splice inh 59 (no result: BioA inh) | GFP chromo cs 18
O=C(Nc1ncc([N+](=O)[O-])s1)c1ccco1	Mtb betalactam inconclusive, RecA splice inh 30.9 | GFP chromo cs 21.1
Nc1nc(-c2ccco2)nn1C(=O)c1ccc(Cl)cc1	RecA splice inh 34 (no result: BioA inh) | GFP chromo cs inactive
C[C@H]1CN([C@@H](C)CO)S(=O)(=O)c2ccc(-c3ccc(C(=O)N(C)C)cc3)cc2O[C@@H]1CN(C)C(=O)Nc1ccccc1F	none (no result: Mtb betalactam, Yp Topo-I inh, CCHFV vOTU inh, BJeLR viability, RecA splice inh)
Cc1cc(-c2ccccc2)nc2cc(C(=O)N(Cc3ccccc3)Cc3ccccc3)nn12	RecA splice inh 32 | GFP chromo cs inactive
CO[C@@H]1CN(C)C(=O)c2cc(NC(=O)C3CC3)ccc2OC[C@@H](C)N(C(=O)c2ccccc2F)C[C@H]1C	none (no result: Mtb betalactam, Yp Topo-I inh, CCHFV vOTU inh, BJeLR viability, RecA splice inh)
CCN(CC)S(=O)(=O)c1ccc(N2CCN(S(=O)(=O)c3ccccc3C#N)CC2)nc1	RecA splice inh 31.7 | GFP chromo cs inactive
Cc1ccc(-c2[nH]nc3c2C(c2cccnc2)C(C#N)=C(N)O3)cc1 (stereo unspecified)	RecA splice inh 69 | GFP chromo cs 13
Cc1ccc(NC(=O)C2=C(c3ccccc3)S(=O)(=O)CCS2(=O)=O)cc1	RecA splice inh 94 (no result: BioA inh) | GFP chromo cs 1.9
CCCSc1cc(NCCOC(C)=O)c([N+](=O)[O-])c2nonc12	none (no result: BioA inh)
Cc1ccccc1-n1ncc2c([N+](=O)[O-])cc([N+](=O)[O-])cc21	RecA splice inh 85 (no result: BioA inh) | GFP chromo cs 5.8
O=C(CSc1nc2c(c(=O)n1-c1ccc(F)cc1)SCC2)N1CCCC1	none (no result: CCHFV vOTU inh)
Cc1ccc(-c2[nH]nc3c2C(c2ccc(OC(=O)N4CCOCC4)cc2)C(C#N)=C(N)O3)cc1 (stereo unspecified)	RecA splice inh 82 (no result: BioA inh, CCHFV vOTU inh) | GFP chromo cs 11
Cc1ccc(S(=O)(=O)NC(=O)Nc2ccc(N(C)C)cc2)cc1	CCHFV vOTU inh 50, RecA splice inh 49 | GFP chromo cs 19
